Compounds without any hit were thinned out: in the full panel of roughly 79,000, 15% have a hit. The source made the active and inactive calls. Rule as the data show it: active = growth inhibition above about 70%; inactive = the rest.
Tests used:
[1] = NCI Yeast Anticancer Drug Screen. Data for the rad50 strain (AID 155);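 also: 0% = growth of vehicle-only cultures of the same strain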; settings: S. cerevisiae rad50 strain growth inhibition; at 50.0 µM; hits give high values
Summary of the method: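 Relative growth inhibition (compound vs vehicle) was measured in yeast with a defined repair-gene alteration.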

[2] = NCI Yeast Anticancer Drug Screen. Data for the mec2-1 strain (AID 157); settings: S. cerevisiae mec2-1 strain, at 50.0 µM, hits give high values
Summary of the method: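 Compounds were applied to mec2-1 yeast cells. Their growth was then compared with that of vehicle-treated cultures to give growth inhibition.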

[3] = NCI Yeast Anticancer Drug Screen. Data for the sgs1 mgt1 strain (AID 161);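 also: 0% = growth of cultures given vehicle only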; settings: S. cerevisiae sgs1 mgt1 strain, at 50.0 µM, hits give high values
Summary of the method: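 Yeast cells carrying a defined DNA-repair defect were exposed to test compounds. Growth inhibition was measured relative to vehicle-treated controls.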

[4] = NCI Yeast Anticancer Drug Screen. Data for the cln2 rad14 strain (AID 165);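 also: 0% = growth equal to vehicle treated cultures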; settings: S. cerevisiae cln2 rad14 strain, at 50.0 µM, hits give high values
Summary of the method: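 Strain: cln2 rad14 yeast, altered in cell cycle control and DNA damage repair. Read-out: growth inhibition vs vehicle.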

[5] = NCI Yeast Anticancer Drug Screen. Data for the bub3 strain (AID 167); settings: S. cerevisiae bub3 mutant strain, at 50.0 µM, hits give high values
Summary of the method: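 Screening used yeast with an engineered genetic alteration affecting cell cycle control. Compound-exposed cultures were compared with vehicle cultures, and reduced growth was taken as inhibition.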

[6] = NCI Yeast Anticancer Drug Screen. Data for the mlh1 rad18 strain (AID 175); settings: S. cerevisiae mlh1 rad18 strain growth inhibition; at 50.0 µM; hits give high values
Summary of the method: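 A repair-deficient yeast strain is exposed to test compound, and growth is scored relative to vehicle-treated controls.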

Structure (SMILES)	growth inhibition [1]	growth inhibition [2]	growth inhibition [3]	growth inhibition [4]	growth inhibition [5]	growth inhibition [6]
N#Cc1sc2nc3c(c(-c4ccccc4)c2c1N)CCCC3	-8.3% (inactive)	-4.65% (inactive)	-0.95% (inactive)	-8.4% (inactive)	-8.1% (inactive)	-5.75% (inactive)
Cc1cc(Cl)ncc1[N+](=O)[O-]	-12.2% (inactive)	14.3% (inactive)	7.55% (inactive)	-15.9% (inactive)	-9.65% (inactive)	5.75% (inactive)
COc1ccccc1-c1coc2c(ccc3oc(C(C)C)cc32)c1=O	-19.2% (inactive)	20% (inactive)	3.25% (inactive)	-52% (inactive)	-0.5% (inactive)	22.6% (inactive)
N#C/C=C\c1ccc(Cl)cc1	2.6% (inactive)	-4.5% (inactive)	-30.4% (inactive)	-10.8% (inactive)	-11.8% (inactive)	-3.05% (inactive)
Cc1ccc(Nc2ncnc3sc(SCc4ccccc4)nc23)cc1	-34.5% (inactive)	-20.4% (inactive)	-24.2% (inactive)	3.75% (inactive)	-24.6% (inactive)	-28.1% (inactive)
O=C1C=CC2CCC1C2 (stereo not drawn)	24.8% (inactive)	-6.25% (inactive)	-20.5% (inactive)	26.6% (inactive)	-38.8% (inactive)	-29.3% (inactive)
N#C/C(=C/N1C(=O)CC(=O)NC1=S)c1cccc(Cl)c1	-30.7% (inactive)	-14.3% (inactive)	-31.2% (inactive)	18.2% (inactive)	-28.8% (inactive)	-48.5% (inactive)
CC1OC(n2ccc(=O)[nH]c2=O)C=C(OC(=O)c2ccccc2)C1=O (stereo not drawn)	12.2% (inactive)	-12.2% (inactive)	-11.4% (inactive)	-7% (inactive)	-9.55% (inactive)	3.4% (inactive)
COc1ccc2[nH]c3c4c(cc(-c5ccccc5)c3c2c1)C(=O)N(c1ccccc1)C4=O	-11.1% (inactive)	-6% (inactive)	-16.6% (inactive)	11.2% (inactive)	-4.3% (inactive)	-6.8% (inactive)
O=C(CC/C=C(/CS(=O)(=O)c1ccccc1)S(=O)(=O)c1ccccc1)c1ccccc1	20.3% (inactive)	-15.1% (inactive)	-5.75% (inactive)	-24.1% (inactive)	-6.15% (inactive)	13.4% (inactive)
CC12CC(=O)OC(Cc3ccccc31)O2 (stereo not drawn)	-50.4% (inactive)	-27.1% (inactive)	-51.7% (inactive)	-1.25% (inactive)	-63.6% (inactive)	-40.5% (inactive)
CC(c1ccccc1)/[N+]([O-])=C/c1ccccc1 (stereo not drawn)	-31.7% (inactive)	-33.4% (inactive)	-46% (inactive)	-6.7% (inactive)	-57.2% (inactive)	-21.6% (inactive)
CCC(C#N)NC1CCN(Cc2ccccc2)CC1 (stereo not drawn)	1.3% (inactive)	-23.1% (inactive)	-2.05% (inactive)	6.1% (inactive)	-7.75% (inactive)	5.85% (inactive)
CCOC(=O)NC(NC(=O)OCC)c1ccc2c(c1)OCO2	-38.5% (inactive)	17.4% (inactive)	17.1% (inactive)	-11.8% (inactive)	5.75% (inactive)	3.8% (inactive)
Nc1cc(=O)n(-c2ccccc2)nc1Cl	2.05% (inactive)	4.4% (inactive)	-2.25% (inactive)	-18.6% (inactive)	3.1% (inactive)	0.2% (inactive)
CCC1CCC(CC)C1OC(C)=O (stereo not drawn)	-31.1% (inactive)	-27.7% (inactive)	-12.3% (inactive)	-26.4% (inactive)	-28.7% (inactive)	-21.6% (inactive)
Cc1c(-c2ccccc2)noc1-n1nnc2ccccc2c1=O	-7.45% (inactive)	29.6% (inactive)	11.4% (inactive)	-42.8% (inactive)	48.4% (inactive)	9.05% (inactive)
Cc1ccc(NC(Nc2ccc(C)c(Cl)c2)C(Cl)(Cl)Cl)cc1Cl	9.65% (inactive)	-24% (inactive)	-5.7% (inactive)	-7.7% (inactive)	5.75% (inactive)	-15.3% (inactive)
CC1(C)OC(=O)C=C(O)O1.CC1(C)OC(=O)C=C(O)O1.CCO.Oc1ccc2c(c1)CCC2.[Ti]	-15.7% (inactive)	-13.5% (inactive)	-29.1% (inactive)	20.4% (inactive)	-5.05% (inactive)	6.75% (inactive)

Structure (SMILES)	growth inhibition [1]	growth inhibition [2]	growth inhibition [3]	growth inhibition [4]	growth inhibition [5]	growth inhibition [6]
CC(=O)C(N=Nc1ccc(S(=O)(=O)NC2NCCC(C)N2)cc1)C(=O)Nc1ccccc1C (stereo not drawn)	55.1% (inactive)	15.8% (inactive)	48% (inactive)	25.6% (inactive)	0.7% (inactive)	42.5% (inactive)
CCC(=O)c1c(O)cc(O)cc1O	-13.8% (inactive)	-15.6% (inactive)	13.7% (inactive)	-22.6% (inactive)	2.5% (inactive)	-25% (inactive)
Cc1ccc(S(=O)(=O)OC2C(CI)OCOC(CI)C2OS(=O)(=O)c2ccc(C)cc2)cc1 (stereo not drawn)	-1.05% (inactive)	-7.3% (inactive)	-6.3% (inactive)	-20.4% (inactive)	-21.6% (inactive)	-14.8% (inactive)
Cn1ccnc1CCc1c(Cl)cccc1Cl	-19.9% (inactive)	-21.4% (inactive)	-47.1% (inactive)	9.4% (inactive)	-16.2% (inactive)	-22.9% (inactive)
O=c1cc(-c2ccccc2)oc2c1ccc1c(O)cccc12	11.1% (inactive)	-2.5% (inactive)	-6.9% (inactive)	21.5% (inactive)	31.9% (inactive)	8.95% (inactive)
OC(C(=S)N1CCCC1)(c1ccccc1)c1ccccc1	10.8% (inactive)	17.3% (inactive)	24.2% (inactive)	8.45% (inactive)	9.6% (inactive)	-0.6% (inactive)
C=CCNC(=O)C1C2C=CC(C2)C1C(=O)NCC=C (stereo not drawn)	4.95% (inactive)	-4.8% (inactive)	-21.9% (inactive)	-4.85% (inactive)	-7.95% (inactive)	24.8% (inactive)
CC(C(=O)O)N(C)C(=O)OCc1ccccc1 (stereo not drawn)	-3.95% (inactive)	-21.1% (inactive)	1.55% (inactive)	-18.8% (inactive)	-11.8% (inactive)	-4.5% (inactive)
COc1cc2cc[n+]3c(C)c4ccc(OC)c(OC)c4cc3c2cc1OC (tested in a mixture with another compound)	-4.15% (inactive)	17.2% (inactive)	-5.3% (inactive)	-10.8% (inactive)	-3.55% (inactive)	6.65% (inactive)
O=C1C=C2CCC(c3ccc(O)cc3)CC2CC1 (stereo not drawn)	-3% (inactive)	7.6% (inactive)	-1.6% (inactive)	7.65% (inactive)	-0.45% (inactive)	-8% (inactive)
CN(C)c1ncnc2c1ncn2C1OC(CO)C(O)C1O (stereo not drawn)	14.2% (inactive)	20% (inactive)	4% (inactive)	-34.4% (inactive)	18.1% (inactive)	24.5% (inactive)
CC(C)c1ccc(Cc2ccc(C(C)C)c(NC(=O)C(=O)Cc3cnc4ccccc4n3)c2C(C)C)c(C(C)C)c1NC(=O)C(=O)Cc1cnc2ccccc2n1	-28.4% (inactive)	-18.4% (inactive)	-24.9% (inactive)	14.3% (inactive)	-13.2% (inactive)	-28.8% (inactive)
O=c1c2ccccc2c2nccn2c2ccccc12	13.8% (inactive)	3% (inactive)	19.1% (inactive)	-9.1% (inactive)	-0.3% (inactive)	-5.25% (inactive)
CC(N)CCN (stereo not drawn)	3.7% (inactive)	11.2% (inactive)	-5.55% (inactive)	10.8% (inactive)	12.1% (inactive)	1.55% (inactive)
O=C1N(c2cccc(F)c2)C(=O)N1c1cccc(F)c1	27.4% (inactive)	3.3% (inactive)	-9.1% (inactive)	13.2% (inactive)	-1.1% (inactive)	5.5% (inactive)
COC1(OC)C2(Cl)C3=CCCC=C3C1(Cl)C(Cl)=C2Cl	27.5% (inactive)	9.45% (inactive)	11.7% (inactive)	29.8% (inactive)	15.6% (inactive)	-6.65% (inactive)
O=C1NC(N2CCCCC2)=N/C1=C\c1ccccc1O	5% (inactive)	-25.3% (inactive)	-2.85% (inactive)	15.1% (inactive)	5.5% (inactive)	89.7% (active)
O=c1[nH]c(-c2ccccc2)c(-c2ccccc2)nc1Cl	6.35% (inactive)	1.8% (inactive)	6.5% (inactive)	-11.7% (inactive)	-19.1% (inactive)	18.1% (inactive)
O=S1(=O)CC=CC1	-10.2% (inactive)	3.45% (inactive)	-7.95% (inactive)	13.2% (inactive)	11.9% (inactive)	3.15% (inactive)
